Results: the supplement of paper PMC10681739

biological target: T1, ETS1 (UniProt P14921); test: TF binding intensity (PBM fluorescence), negative control probe (arbitrary fluorescence units); higher = stronger binding
T1 sequence: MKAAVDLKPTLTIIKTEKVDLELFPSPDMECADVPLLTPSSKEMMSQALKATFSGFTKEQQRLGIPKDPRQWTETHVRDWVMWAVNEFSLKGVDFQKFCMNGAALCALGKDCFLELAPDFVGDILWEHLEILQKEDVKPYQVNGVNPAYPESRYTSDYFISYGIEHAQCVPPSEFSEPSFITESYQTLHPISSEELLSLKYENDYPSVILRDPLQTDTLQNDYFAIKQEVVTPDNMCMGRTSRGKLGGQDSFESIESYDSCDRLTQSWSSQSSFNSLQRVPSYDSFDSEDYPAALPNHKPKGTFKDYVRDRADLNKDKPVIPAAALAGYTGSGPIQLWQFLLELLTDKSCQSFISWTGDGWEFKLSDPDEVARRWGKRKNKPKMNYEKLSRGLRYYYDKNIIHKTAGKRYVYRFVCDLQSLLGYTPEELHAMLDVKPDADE
Protocol: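 gcPBM negative-control 36-bp genomic probes lacking TF binding sites. Each was incubated with recombinant human ETS1 or RUNX1 alone and detected by antibody fluorescence. Values are medians over replicate spots (4 spots for the ETS1-RUNX1 arrays, 3 for the ETS1-ETS1 array). The probes sit in constant array flanks that are not printed.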

Compared with “GTTTCTTATAAGCAGAAACACTAACAAAGGACAGCG (protein concentration 10 nM)”, “AAAAAAATAGCTTTAACCACAAAAACTCCTTGAAAA (protein concentration 1 nM)” is higher in TF binding intensity: 146 for the first, 514 for the second.

First: CGGACTGGGAGTTTGACCGCGTTGACGACGGCTCGC (protein concentration 1 nM)
Second: ACTCATTAGCAGTGAGCCACAAAGACTCTCTGGAAG (protein concentration 1 nM)
The TF binding intensity of the first is higher: 446 for the first, 359 for the second.

Compared with “GGCTCCTATATTAAAATTGGTATTAGTAGACAATGT (protein concentration 10 nM)”, “CATCCCTCTGCCAGATGGAATTTGGAGATAAACCTC (protein concentration 10 nM)” is lower in TF binding intensity: 131 for the first, 130 for the second.

Going from “TGGCCTGGGAAAGAACCCACAGGCTTCTGGTTGCTG (protein concentration 1 nM)” to “AGCTTTCCAAGTTTTTGTGGGCAACATCAACTGTTC (protein concentration 1 nM)”, the TF binding intensity falls from 597 to 486.

First: GTTCCAGGCATTGTACTGAGGGGAGGCCCTCCTGTG (protein concentration 10 nM)
Second: TGGAAAATAATATTTCAAGACCATAATATGGCTGCT (protein concentration 10 nM)
The TF binding intensity of the first is higher: 109 for the first, 100 for the second.

First: AAACTAATCAGAATTTAACATCATACATAAATGGCA (protein concentration 10 nM)
Second: TCCTTTTGCTATACAGACCCCAGAACTCCTGAATGG (protein concentration 10 nM)
The TF binding intensity of the first is lower: 116 for the first, 119 for the second.

Compared with “CTCCCTCTCTCCCTCCCTCCCTCCCTCCCTCCCTTC (protein concentration 10 nM)”, “CCCCTGTGCAACCTTTCATTCCCTAAGCCACTTTTC (protein concentration 10 nM)” is lower in TF binding intensity: 230 for the first, 139 for the second.

Compared with “GAGCAGGAGAAAATGTGTCTGAGAAAGAGCTAGGAG (protein concentration 10 nM)”, “TACTACTATAAAGATGGATACATGTCGTTATACATT (protein concentration 10 nM)” is lower in TF binding intensity: 128 for the first, 106 for the second.

Going from “TATTTCACGCAAATAAGCAGTGACTGAGGACACAGT (protein concentration 10 nM)” to “GGTATCGAGCTCGGGGGACTGGGCTGCGGGGGACGT (protein concentration 10 nM)”, the TF binding intensity rises from 117 to 264.

First: CGCCAGGGGGAGCAACAGAAATCCACACCAGGGAAG (protein concentration 10 nM)
Second: TTGTTACACTCCACGCTTTAGCTATTTGTTGCTACT (protein concentration 10 nM)
The TF binding intensity of the first is higher: 173 for the first, 120 for the second.

Compared with “GTTAAGTACCTGAATGAGCACTGGACCAGAGCCGGG (protein concentration 10 nM)”, “CTGGTGGCCACCCTTGTGGCGCTGAGGTGCTGAGGT (protein concentration 10 nM)” is higher in TF binding intensity: 106 for the first, 127 for the second.

Going from “GGTAATAGTTACTGCTGTGGTCTGAATGTTTGTGTC (protein concentration 1 nM)” to “CTTATTATTAATGGTCATTAGCCACAGTCACCACCA (protein concentration 10 nM)”, the TF binding intensity falls from 555 to 137.

Compared with “TTTTTTTTTTTGGTCTGTGGTTTTGGAGTTTTTGTT (protein concentration 1 nM)”, “CCTTGCCAATGTTTGTGTGGAGAGCACACGGGTGCT (protein concentration 10 nM)” is lower in TF binding intensity: 716 for the first, 116 for the second.

Going from “TCCTGTAAGGACATTTTGTGCCTTCTCCCATGATGA (protein concentration 10 nM)” to “GAAAACACTAGCGTGACCTCAACAACTAAGATTAAA (protein concentration 1 nM)”, the TF binding intensity rises from 97.8 to 490.

Going from “GTTTATTGCCCACAACATGTCAGGCACAGTGGGAAG (protein concentration 10 nM)” to “GCCCTCTGCGGGGCAACAGCACGAGGCATTACCCCT (protein concentration 10 nM)”, the TF binding intensity falls from 132 to 107.

Compared with “AACTTGTCCCTGGAATGTGGTTGAAACAGACTTAGG (protein concentration 1 nM)”, “TGGACTAACTCCATTGCCTTTGTATACATTGGTTTC (protein concentration 10 nM)” is lower in TF binding intensity: 448 for the first, 102 for the second.

Compared with “CCCTGAGGTCTATCTTGCTGCAAATTGAATGCCTGC (protein concentration 10 nM)”, “ACTTTCTATGAGGCTGCCACTCCTGGTACCACACAT (protein concentration 10 nM)” is higher in TF binding intensity: 120 for the first, 133 for the second.

Going from “AGTATGAGTTTGAATACACAGAACCTTTCTCATTCT (protein concentration 10 nM)” to “GAGATGCAGCAGCGTCTCCCAGTCCTCACCGCGGCC (protein concentration 10 nM)”, the TF binding intensity rises from 106 to 112.

First: CCACGCTTTGCCAGCACTTTCCCCTGCCTCGTCTGT (protein concentration 10 nM)
Second: AAATTCTGTAACCAGTGCTCTTGAGCTGCTTGCTGG (protein concentration 10 nM)
The TF binding intensity of the first is higher: 119 for the first, 102 for the second.

First: TTCTTTGACTCACTATGCGGGTTGGTACATCTGGGG (protein concentration 1 nM)
Second: CAGAGGGGGCCTCTGGGGCAGCGGTGCTGGGAGCGG (protein concentration 10 nM)
The TF binding intensity of the first is higher: 476 for the first, 109 for the second.
